# From article PMC7862700, “An all-to-all approach to the identification of sequence-specific readers for epigenetic DNA modifications on cytosine”
# How the values were obtained:
# Experiment in all cases: DAPPL (digital affinity profiling via proximity ligation, sequencing); 10 mM Tris-HCl pH 7.5, 50 mM NaCl, 1 mM DTT, 4% glycerol, room temperature, 30 min; GST-TFs on glutathione beads, 16-mer random dsDNA library, 0.1% formaldehyde crosslink after washing; high values mean tight binding
# FEV = molecular target: T1, FEV (Homo sapiens, UniProt Q99581 1-238); conditions: protein: recombinant; tags: N-terminal GST; dsDNA, one strand shown
# T1 sequence: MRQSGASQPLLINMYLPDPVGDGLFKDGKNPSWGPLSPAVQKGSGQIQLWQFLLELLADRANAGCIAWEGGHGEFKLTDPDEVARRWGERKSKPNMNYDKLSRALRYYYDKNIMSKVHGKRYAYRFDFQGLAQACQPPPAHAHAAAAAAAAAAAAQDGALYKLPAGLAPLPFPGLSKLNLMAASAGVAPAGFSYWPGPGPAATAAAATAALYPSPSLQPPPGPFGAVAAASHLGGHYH
# Procedure, shortened: (§1)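 Binding signal is defined as a hexamer's read frequency for one factor over its frequency for the tag-only sample. To obtain reads, GST-fused human transcription factors were expressed in yeast, captured on glutathione beads, barcoded with DNA and pooled with that sample. Pools met 200 nmole of a 16-mer random double-stranded DNA library in Tris/NaCl/DTT/glycerol buffer for 30 min at room temperature before washing, 0.1% formaldehyde crosslinking, proximity ligation (BsaI/T4 ligase, 1 h, 37 °C), PCR and Illumina NextSeq500 sequencing.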
# ETV5 = ETV5 (Homo sapiens, UniProt P41161 1-510); conditions: protein: recombinant; tags: N-terminal GST; dsDNA, one strand shown
# Sequence of ETV5 (P41161 whole entry): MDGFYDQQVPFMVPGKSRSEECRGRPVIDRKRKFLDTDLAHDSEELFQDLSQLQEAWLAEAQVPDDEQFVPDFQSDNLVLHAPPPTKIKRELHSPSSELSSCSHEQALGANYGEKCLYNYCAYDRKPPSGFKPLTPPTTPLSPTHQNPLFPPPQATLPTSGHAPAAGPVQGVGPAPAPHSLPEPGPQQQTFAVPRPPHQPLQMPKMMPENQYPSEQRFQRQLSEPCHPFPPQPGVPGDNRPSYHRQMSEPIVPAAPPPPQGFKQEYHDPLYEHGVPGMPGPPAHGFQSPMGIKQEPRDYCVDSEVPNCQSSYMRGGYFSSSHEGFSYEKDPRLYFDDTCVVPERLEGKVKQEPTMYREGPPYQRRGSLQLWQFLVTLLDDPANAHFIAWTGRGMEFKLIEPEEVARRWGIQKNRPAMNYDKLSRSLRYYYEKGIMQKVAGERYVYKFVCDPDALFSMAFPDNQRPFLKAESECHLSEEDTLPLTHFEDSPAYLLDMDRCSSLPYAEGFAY
# Procedure, shortened: as §1
# HSF1 = HSF1 (Homo sapiens, UniProt Q00613 1-529); conditions: protein: recombinant; tags: N-terminal GST; chain copies: 3; dsDNA, one strand shown
# Sequence of HSF1 (Q00613 whole entry): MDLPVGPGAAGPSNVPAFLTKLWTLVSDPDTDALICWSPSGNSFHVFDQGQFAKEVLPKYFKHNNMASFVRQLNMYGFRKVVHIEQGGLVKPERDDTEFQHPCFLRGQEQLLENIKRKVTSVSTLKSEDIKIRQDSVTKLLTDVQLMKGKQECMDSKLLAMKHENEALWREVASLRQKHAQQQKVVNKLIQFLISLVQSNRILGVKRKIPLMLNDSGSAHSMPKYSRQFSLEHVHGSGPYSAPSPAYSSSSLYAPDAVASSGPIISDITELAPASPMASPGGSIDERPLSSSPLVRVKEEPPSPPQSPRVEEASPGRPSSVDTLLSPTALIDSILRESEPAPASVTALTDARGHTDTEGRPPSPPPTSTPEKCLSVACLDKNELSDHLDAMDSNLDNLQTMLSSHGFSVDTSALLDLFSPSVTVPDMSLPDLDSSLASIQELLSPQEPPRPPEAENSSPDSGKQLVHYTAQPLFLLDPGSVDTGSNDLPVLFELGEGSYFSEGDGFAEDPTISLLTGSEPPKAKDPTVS
# Procedure, shortened: as §1
# SPIC = molecular target: T2, SPIC (Homo sapiens, UniProt Q8N5J4 1-248); conditions: protein: recombinant; tags: N-terminal GST; dsDNA, one strand shown
# T2 sequence: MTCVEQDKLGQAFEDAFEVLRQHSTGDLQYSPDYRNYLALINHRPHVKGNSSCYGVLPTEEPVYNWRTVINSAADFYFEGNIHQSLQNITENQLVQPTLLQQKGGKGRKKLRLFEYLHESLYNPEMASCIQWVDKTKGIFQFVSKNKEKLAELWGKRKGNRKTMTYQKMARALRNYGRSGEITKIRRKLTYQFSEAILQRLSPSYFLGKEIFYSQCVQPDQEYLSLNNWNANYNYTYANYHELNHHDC
# Procedure, shortened: as §1
# ELF4 = ELF4 (Homo sapiens, UniProt Q99607 1-663); conditions: protein: recombinant; tags: N-terminal GST; dsDNA, one strand shown
# Sequence of ELF4 (Q99607 whole entry): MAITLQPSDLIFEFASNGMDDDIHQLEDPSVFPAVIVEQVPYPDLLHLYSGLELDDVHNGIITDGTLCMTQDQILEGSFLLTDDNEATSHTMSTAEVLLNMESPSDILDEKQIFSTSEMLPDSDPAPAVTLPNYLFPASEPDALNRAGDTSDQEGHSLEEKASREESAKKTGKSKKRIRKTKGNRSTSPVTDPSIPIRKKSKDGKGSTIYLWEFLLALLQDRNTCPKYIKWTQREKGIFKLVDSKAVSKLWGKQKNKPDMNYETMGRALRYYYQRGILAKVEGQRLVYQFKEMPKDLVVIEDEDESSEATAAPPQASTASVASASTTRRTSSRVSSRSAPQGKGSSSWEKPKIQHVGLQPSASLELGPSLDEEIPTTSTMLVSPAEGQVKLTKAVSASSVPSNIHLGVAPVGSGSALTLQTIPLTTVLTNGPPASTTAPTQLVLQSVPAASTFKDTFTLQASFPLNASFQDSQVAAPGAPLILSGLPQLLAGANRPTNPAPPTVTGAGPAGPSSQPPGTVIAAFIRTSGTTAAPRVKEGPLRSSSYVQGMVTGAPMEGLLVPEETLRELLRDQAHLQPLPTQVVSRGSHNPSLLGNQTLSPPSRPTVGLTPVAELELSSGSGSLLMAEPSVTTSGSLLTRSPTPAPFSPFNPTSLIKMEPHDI
# Procedure, shortened: as §1
# ELK4 = molecular target: T3, ELK4 (Homo sapiens, UniProt P28324-2 1-405); conditions: protein: recombinant; tags: N-terminal GST; dsDNA, one strand shown
# T3 sequence: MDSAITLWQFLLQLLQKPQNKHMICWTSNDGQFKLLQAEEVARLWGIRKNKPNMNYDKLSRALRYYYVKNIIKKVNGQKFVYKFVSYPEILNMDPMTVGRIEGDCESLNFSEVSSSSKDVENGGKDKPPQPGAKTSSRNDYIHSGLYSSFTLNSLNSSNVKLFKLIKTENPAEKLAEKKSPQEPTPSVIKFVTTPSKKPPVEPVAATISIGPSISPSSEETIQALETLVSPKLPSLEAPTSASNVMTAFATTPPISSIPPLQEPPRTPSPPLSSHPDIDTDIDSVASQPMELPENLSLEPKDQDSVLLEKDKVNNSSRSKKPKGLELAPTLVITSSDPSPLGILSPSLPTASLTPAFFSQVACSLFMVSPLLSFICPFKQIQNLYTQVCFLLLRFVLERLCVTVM
# Procedure, shortened: as §1
# ETV2 = molecular target: T4, ETV2 (Homo sapiens, UniProt O00321 1-342); conditions: protein: recombinant; tags: N-terminal GST; dsDNA, one strand shown
# T4 sequence: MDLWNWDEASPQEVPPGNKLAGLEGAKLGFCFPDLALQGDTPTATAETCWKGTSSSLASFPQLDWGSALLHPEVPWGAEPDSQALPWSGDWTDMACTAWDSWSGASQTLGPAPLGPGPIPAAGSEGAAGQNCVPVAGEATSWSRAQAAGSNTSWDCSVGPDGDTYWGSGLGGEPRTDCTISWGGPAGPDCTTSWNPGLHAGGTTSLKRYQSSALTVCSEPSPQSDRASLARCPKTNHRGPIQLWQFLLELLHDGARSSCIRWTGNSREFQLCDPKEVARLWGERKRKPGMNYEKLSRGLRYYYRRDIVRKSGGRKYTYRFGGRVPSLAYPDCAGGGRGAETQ
# Procedure, shortened: as §1
# ELF3 = molecular target: T5, ELF3 (Homo sapiens, UniProt P78545 1-371); conditions: protein: recombinant; tags: N-terminal GST; dsDNA, one strand shown
# T5 sequence: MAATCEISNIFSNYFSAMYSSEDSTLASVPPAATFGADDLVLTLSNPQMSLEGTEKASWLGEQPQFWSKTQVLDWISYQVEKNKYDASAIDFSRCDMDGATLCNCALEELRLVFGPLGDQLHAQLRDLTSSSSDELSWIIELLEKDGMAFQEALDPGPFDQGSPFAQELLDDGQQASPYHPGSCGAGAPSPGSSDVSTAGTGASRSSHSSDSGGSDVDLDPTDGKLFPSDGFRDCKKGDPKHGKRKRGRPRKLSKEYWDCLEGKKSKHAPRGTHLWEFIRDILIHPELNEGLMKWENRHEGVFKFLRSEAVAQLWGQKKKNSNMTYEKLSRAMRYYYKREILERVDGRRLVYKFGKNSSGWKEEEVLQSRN
# Procedure, shortened: as §1
# CRX = CRX (Homo sapiens, UniProt O43186 1-299); conditions: protein: recombinant; tags: N-terminal GST; dsDNA, one strand shown
# Sequence of CRX (O43186 whole entry): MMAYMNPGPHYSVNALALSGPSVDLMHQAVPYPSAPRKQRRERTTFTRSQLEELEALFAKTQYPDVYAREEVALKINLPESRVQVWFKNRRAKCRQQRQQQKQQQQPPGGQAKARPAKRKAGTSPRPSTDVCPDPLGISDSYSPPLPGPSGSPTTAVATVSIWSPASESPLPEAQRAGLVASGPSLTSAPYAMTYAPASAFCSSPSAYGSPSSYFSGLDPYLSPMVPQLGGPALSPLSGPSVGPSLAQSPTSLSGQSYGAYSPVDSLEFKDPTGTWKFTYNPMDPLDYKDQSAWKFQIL
# Procedure, shortened: as §1
# ETV1 = ETV1 (Homo sapiens, UniProt P50549 1-477); conditions: protein: recombinant; tags: N-terminal GST; dsDNA, one strand shown
# Sequence of ETV1 (P50549 whole entry): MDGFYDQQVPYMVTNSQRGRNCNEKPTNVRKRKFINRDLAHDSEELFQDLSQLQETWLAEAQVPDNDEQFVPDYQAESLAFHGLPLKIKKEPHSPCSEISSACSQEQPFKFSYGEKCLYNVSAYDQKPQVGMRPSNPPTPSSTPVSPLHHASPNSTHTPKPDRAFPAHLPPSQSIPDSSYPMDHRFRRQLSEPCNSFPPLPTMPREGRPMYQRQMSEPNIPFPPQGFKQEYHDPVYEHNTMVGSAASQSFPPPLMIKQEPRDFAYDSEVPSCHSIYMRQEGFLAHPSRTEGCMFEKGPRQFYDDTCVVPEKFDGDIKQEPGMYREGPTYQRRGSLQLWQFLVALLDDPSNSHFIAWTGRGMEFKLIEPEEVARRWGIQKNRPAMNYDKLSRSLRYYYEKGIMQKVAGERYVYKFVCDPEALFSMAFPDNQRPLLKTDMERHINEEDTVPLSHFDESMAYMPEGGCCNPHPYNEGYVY
# Procedure, shortened: as §1
# ERF = molecular target: T6, ERF (Homo sapiens, UniProt P50548 1-548); conditions: protein: recombinant; tags: N-terminal GST; dsDNA, one strand shown
# T6 sequence: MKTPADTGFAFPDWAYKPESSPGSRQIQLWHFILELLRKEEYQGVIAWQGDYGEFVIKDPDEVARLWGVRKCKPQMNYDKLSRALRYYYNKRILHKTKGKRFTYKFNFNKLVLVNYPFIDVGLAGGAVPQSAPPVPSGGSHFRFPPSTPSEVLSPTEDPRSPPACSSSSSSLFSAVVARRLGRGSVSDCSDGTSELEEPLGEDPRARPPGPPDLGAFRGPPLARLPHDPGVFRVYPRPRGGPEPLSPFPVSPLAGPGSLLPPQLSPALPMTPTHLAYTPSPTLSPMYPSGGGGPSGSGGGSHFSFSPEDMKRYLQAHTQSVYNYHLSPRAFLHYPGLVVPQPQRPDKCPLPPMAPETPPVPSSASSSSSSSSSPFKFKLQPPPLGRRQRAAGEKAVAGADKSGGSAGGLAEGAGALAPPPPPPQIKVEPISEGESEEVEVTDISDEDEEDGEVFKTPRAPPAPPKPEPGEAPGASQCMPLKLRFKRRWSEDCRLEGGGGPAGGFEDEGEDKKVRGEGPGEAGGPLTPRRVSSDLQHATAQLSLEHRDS
# Procedure, shortened: as §1
# ETV3L = molecular target: T7, ETV3L (Homo sapiens, UniProt Q6ZN32 1-361); conditions: protein: recombinant; tags: N-terminal GST; dsDNA, one strand shown
# T7 sequence: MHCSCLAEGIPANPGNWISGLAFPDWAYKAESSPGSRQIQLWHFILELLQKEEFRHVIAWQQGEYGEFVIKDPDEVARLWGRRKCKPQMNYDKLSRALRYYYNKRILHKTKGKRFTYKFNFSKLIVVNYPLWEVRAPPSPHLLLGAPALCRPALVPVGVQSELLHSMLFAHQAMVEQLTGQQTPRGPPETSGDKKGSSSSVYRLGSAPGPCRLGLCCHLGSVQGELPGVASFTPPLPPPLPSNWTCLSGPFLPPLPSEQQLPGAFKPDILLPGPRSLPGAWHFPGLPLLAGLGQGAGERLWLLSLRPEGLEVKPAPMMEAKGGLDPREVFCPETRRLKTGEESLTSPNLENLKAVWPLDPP
# Procedure, shortened: as §1
# ETS2 = molecular target: T8, ETS2 (Homo sapiens, UniProt P15036 1-469); conditions: protein: recombinant; tags: N-terminal GST; dsDNA, one strand shown
# T8 sequence: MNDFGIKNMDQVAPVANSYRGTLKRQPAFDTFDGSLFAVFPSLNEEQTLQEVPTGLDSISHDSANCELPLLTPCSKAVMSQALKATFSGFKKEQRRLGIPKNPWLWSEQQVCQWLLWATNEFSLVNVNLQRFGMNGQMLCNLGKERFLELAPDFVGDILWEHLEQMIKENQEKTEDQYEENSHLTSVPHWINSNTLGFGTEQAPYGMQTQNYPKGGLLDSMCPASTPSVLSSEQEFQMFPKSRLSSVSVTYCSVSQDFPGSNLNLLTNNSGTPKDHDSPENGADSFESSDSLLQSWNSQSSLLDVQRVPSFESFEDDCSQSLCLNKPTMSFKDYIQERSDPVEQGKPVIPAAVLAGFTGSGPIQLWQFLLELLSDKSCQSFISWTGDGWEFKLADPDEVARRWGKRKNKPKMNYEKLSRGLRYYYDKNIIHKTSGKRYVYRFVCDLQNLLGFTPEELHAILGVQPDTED
# Procedure, shortened: as §1
# SPDEF = molecular target: T9, SPDEF (Homo sapiens, UniProt O95238 1-335); conditions: protein: recombinant; tags: N-terminal GST; dsDNA, one strand shown
# T9 sequence: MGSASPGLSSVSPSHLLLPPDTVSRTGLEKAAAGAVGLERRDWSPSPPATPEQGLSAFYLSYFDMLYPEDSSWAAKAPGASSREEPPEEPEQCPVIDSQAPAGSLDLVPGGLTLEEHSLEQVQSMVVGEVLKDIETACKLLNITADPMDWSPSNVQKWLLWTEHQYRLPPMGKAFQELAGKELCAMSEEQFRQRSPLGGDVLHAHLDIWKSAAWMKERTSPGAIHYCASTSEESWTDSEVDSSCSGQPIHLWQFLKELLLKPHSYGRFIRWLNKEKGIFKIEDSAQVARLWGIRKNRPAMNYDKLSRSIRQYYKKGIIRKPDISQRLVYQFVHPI
# Procedure, shortened: as §1
# ETV7 = molecular target: T10, ETV7 (Homo sapiens, UniProt Q9Y603 1-341); conditions: protein: recombinant; tags: N-terminal GST; dsDNA, one strand shown
# T10 sequence: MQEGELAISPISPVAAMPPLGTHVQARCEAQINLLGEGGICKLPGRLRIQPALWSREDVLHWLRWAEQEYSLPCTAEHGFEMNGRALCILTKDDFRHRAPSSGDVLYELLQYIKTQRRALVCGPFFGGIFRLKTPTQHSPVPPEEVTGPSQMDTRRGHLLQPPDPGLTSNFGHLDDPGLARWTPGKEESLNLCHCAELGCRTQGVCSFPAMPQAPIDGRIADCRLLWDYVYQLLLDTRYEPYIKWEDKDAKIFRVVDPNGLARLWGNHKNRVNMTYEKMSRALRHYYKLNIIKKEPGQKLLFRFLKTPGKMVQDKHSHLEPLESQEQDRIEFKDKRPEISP
# Procedure, shortened: as §1
# ELF5 = molecular target: T11, ELF5 (Homo sapiens, UniProt Q9UKW6-2 1-255); conditions: protein: recombinant; tags: N-terminal GST; dsDNA, one strand shown
# T11 sequence: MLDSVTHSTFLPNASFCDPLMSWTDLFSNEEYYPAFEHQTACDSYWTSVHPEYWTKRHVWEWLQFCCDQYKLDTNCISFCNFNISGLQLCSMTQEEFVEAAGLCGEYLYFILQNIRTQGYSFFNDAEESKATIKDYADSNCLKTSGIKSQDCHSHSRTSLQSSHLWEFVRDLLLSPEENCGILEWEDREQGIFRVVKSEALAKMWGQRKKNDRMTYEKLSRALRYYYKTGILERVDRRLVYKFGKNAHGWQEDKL
# Procedure, shortened: as §1
# ETV3 = molecular target: T12, ETV3 (Homo sapiens, UniProt P41162-2 1-143); conditions: protein: recombinant; tags: N-terminal GST; dsDNA, one strand shown
# T12 sequence: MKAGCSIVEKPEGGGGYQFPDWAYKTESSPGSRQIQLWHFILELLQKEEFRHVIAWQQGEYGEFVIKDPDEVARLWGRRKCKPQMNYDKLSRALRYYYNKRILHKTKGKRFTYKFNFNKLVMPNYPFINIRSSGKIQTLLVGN
# Procedure, shortened: as §1
# ETV6 = ETV6 (Homo sapiens, UniProt P41212 1-452); conditions: protein: recombinant; tags: N-terminal GST; dsDNA, one strand shown
# Sequence of ETV6 (P41212 whole entry): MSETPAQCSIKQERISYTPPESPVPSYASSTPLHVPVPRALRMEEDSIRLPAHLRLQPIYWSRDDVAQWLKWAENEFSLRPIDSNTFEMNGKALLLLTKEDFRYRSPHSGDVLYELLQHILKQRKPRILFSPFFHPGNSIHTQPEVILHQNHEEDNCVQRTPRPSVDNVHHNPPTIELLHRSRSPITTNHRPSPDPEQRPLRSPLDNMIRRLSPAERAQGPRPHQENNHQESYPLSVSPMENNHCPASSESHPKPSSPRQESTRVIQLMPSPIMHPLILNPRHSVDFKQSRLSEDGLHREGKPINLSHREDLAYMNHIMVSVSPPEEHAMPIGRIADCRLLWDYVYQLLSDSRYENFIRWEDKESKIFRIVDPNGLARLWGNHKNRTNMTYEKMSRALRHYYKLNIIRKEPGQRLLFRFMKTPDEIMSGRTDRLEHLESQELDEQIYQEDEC
# Procedure, shortened: as §1
sequence,measurement,setting,value
TCTCTC,binding signal,FEV,"1.21 fold enrichment (6-mer frequency, TF over GST control)"
same,binding signal,ETV5,"1.27 fold enrichment (6-mer frequency, TF over GST control)"
same,binding signal,HSF1,"1.59 fold enrichment (6-mer frequency, TF over GST control)"
same,binding signal,SPIC,"1.36 fold enrichment (6-mer frequency, TF over GST control)"
same,binding signal,ELF4,"1.44 fold enrichment (6-mer frequency, TF over GST control)"
same,binding signal,ELK4,"1.38 fold enrichment (6-mer frequency, TF over GST control)"
same,binding signal,ETV2,"1.34 fold enrichment (6-mer frequency, TF over GST control)"
same,binding signal,ELF3,"1.39 fold enrichment (6-mer frequency, TF over GST control)"
same,binding signal,CRX,"1.35 fold enrichment (6-mer frequency, TF over GST control)"
same,binding signal,ETV1,"1.3 fold enrichment (6-mer frequency, TF over GST control)"
same,binding signal,ERF,"1.31 fold enrichment (6-mer frequency, TF over GST control)"
same,binding signal,ETV3L,"1.38 fold enrichment (6-mer frequency, TF over GST control)"
same,binding signal,ETS2,"1.2 fold enrichment (6-mer frequency, TF over GST control)"
same,binding signal,SPDEF,"1.28 fold enrichment (6-mer frequency, TF over GST control)"
same,binding signal,ETV7,"1.11 fold enrichment (6-mer frequency, TF over GST control)"
same,binding signal,ELF5,"1.24 fold enrichment (6-mer frequency, TF over GST control)"
same,binding signal,ETV3,"1.37 fold enrichment (6-mer frequency, TF over GST control)"
same,binding signal,ETV6,"1.27 fold enrichment (6-mer frequency, TF over GST control)"
